PubChem BioAssay (NCI)
About 83,000 compounds went through this panel and 20% of them were active in at least one assay; those are over-represented in the sample as a whole.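 How to read the values: 0–100, growth inhibition (40 = 60% inhibited); 0, no net growth; -100 to 0, cell death (-40 = 40% of starting cells died; -100 = all dead).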 Unmarked numbers belong to inactive results. Activity calls are given as the source filed them. The calls were made as follows: active = growth percent below 10; inactive = the rest.

Tests used:
Assay in all cases: NCI-60 one-dose screen, 48 h (100 = growth as untreated, 0 = no growth, -100 = all killed)
Settings in all cases: 10 µM unless noted
[1] = tested on: MOLT-4 leukemia
[2] = tested on: SR leukemia
[3] = tested on: RPMI-8226 leukemia
[4] = tested on: OVCAR-8 ovarian
[5] = tested on: OVCAR-5 ovarian
[6] = tested on: OVCAR-4 ovarian
[7] = tested on: SK-OV-3 ovarian
[8] = tested on: IGROV1 ovarian
[9] = tested on: OVCAR-3 ovarian
[10] = tested on: HS 578T breast
[11] = tested on: NCI/ADR-RES ovarian
[12] = tested on: T-47D breast
[13] = tested on: BT-549 breast
[14] = tested on: MDA-MB-435 melanoma
[15] = tested on: SW-620 colon
[16] = tested on: MCF7 breast
[17] = tested on: HCT-116 colon
[18] = tested on: HCC-2998 colon
[19] = tested on: KM12 colon

| SMILES | growth [1] | growth [2] | growth [3] | growth [4] | growth [5] | growth [6] | growth [7] | growth [8] | growth [9] | growth [10] | growth [11] | growth [12] | growth [13] | growth [14] | growth [15] | growth [16] | growth [17] | growth [18] | growth [19] |
| --- | --- | --- | --- | --- | --- | --- | --- | --- | --- | --- | --- | --- | --- | --- | --- | --- | --- | --- | --- |
| COC(=O)[C@@H](C)C[C@H](Cc1ccccc1)NC(=O)c1nc([C@@H](C[C@H](C(C)C)N(C)C(=O)[C@@H](NC(=O)[C@H]2C[C@H](O)CCN2C)C(C)C)OC(C)=O)sc1C(C)C | 11% | 3.04% (active) | -4.65% (active) | 10.6% | 33.4% | 35.6% | 2.1% (active) | 10.2% | 2.66% (active) | 6.61% (active) | 38.9% | 78.5% | -30.8% (active) | -48.3% (active) | 21.9% | 18.7% | 2.56% (active) | 14.1% | 0.729% (active) |
| COC(=O)[C@@]1(C)CC[C@]2(C)CC[C@]3(C)C4=CC=C5C(=CC(=O)C(O)=C5C)[C@]4(C)CC[C@@]3(C)[C@@H]2C1 | -43.3% (active) | -46.7% (active) | -26.7% (active) | -72.9% (active) | -93.1% (active) | -95% (active) | -97.6% (active) | -77.4% (active) | -92.1% (active) | -41.6% (active) | -59.8% (active) | -57.1% (active) | -95.2% (active) | -90.8% (active) | -83% (active) | -69.1% (active) | -96.4% (active) | -69.5% (active) | -63.1% (active) |
| O=C1C(N2CC2)=C(N2CC2)C(=O)C(N2CC2)=C1N1CC1 | 32.9% | 2.9% (active) | 37.7% | 0.671% (active) | -60.6% (active) | 51.7% | -30.6% (active) | -23.5% (active) | 4.7% (active) | 14.3% | -27.7% (active) | 30.5% | -34.2% (active) | -74.7% (active) | 0.521% (active) | -46.1% (active) | -79.2% (active) | -94.9% (active) | -58.6% (active) |
| O=C(Nc1ccc([As]=[As]c2ccc(NC(=O)c3ccccc3)cc2)cc1)c1ccccc1 (centres undefined) | -27.5% (active) | 0.482% (active) | 13.7% | -82.1% (active) | -89.1% (active) | -43.1% (active) | -81.5% (active) | -40.4% (active) | -94% (active) | -75.8% (active) | -38.6% (active) | -51.9% (active) | -90.4% (active) | -77.2% (active) | -67.3% (active) | -57.7% (active) | -92.4% (active) | -80.5% (active) | -80.4% (active) |
| CCOC(=O)[C@@H](C)C[C@H](Cc1ccccc1)NC(=O)c1csc([C@@H](C[C@H](C(C)C)N(C)C(=O)CNC(=O)[C@H]2CCCCN2C)OC(C)=O)n1 | 19.7% | 7.72% (active) | 15.4% | 9.59% (active) | 32.1% | 46.4% | 21.9% | 33.4% | -17.4% (active) | 3.01% (active) | 74.7% | 47.5% | 30.9% | -63.8% (active) | 24.5% | 17.9% | 3.7% (active) | 8.98% (active) | 12% |
| Clc1ccc(CO/N=C(\Cn2ccnc2)c2ccc(Cl)cc2Cl)c(Cl)c1 | -4.84% (active) | -13.7% (active) | -3.32% (active) | 9.94% (active) | 15.8% | 20.7% | 101% | 6.54% (active) | -60.1% (active) | -4.93% (active) | -12.2% (active) | 101% | -44% (active) | -13.2% (active) | 8.71% (active) | 0.337% (active) | -79.3% (active) | 3.92% (active) | -1.07% (active) |
| CC(C)CCC(=O)O[C@H]1CC[C@H]2[C@@H]3CCC4=CC(=O)CC[C@]4(C)[C@H]3CC[C@]12C | 96% | 90.7% | 98.6% | 104% | 93% | 103% | 128% | 96.3% | 97.9% | 86.9% | 99% | 102% | 104% | 96.6% | 94.5% | 105% | 99.8% | 105% | 95.2% |
| CN1C(=O)C23CC4(C56CC78SSC(CO)(C(=O)N7C5Nc5ccccc56)N(C)C8=O)c5ccccc5NC4N2C(=O)C1(CO)SS3 (centres undefined) | -62.2% (active) | -75.8% (active) | -25.8% (active) | -94.7% (active) | -77.7% (active) | -94.5% (active) | -98.6% (active) | -100% (active) | -97.8% (active) | -54.5% (active) | -23.4% (active) | -92.4% (active) | -99.1% (active) | -87% (active) | -78.5% (active) | -68.1% (active) | -78.5% (active) | -94.2% (active) | -82.9% (active) |
| Cn1cc(-c2csc(-c3cn(CCN4CCOCC4)c4ccccc34)n2)c2cccnc21 | 29.9% | 63.6% | 29.6% | 29.5% | 95.6% | 64.2% | 105% | 61.8% | 70% | 78% | 31.4% | 2.94% (active) | 45.1% | 65.1% | 83.1% | 30.7% | 72.9% | 99.2% | 56.5% |
| C[C@]12CC[C@H]3[C@@H](C[C@@H]4SC(Nc5ccccc5)=N[C@@]45CC(O)CC[C@]35C)[C@@H]1CCC2O (some centres undefined) | 6.79% (active) | 8.06% (active) | -32.3% (active) | -8.95% (active) | 92.2% | 64.1% | 89.6% | 11.2% | -31.6% (active) | 3.65% (active) | 36.3% | 16.3% | 19.2% | 3.47% (active) | -19.4% (active) | 29.2% | -81.5% (active) | 98.2% | 15.6% |
| C/C(=C\c1ccn(-c2ccc(N)cc2)n1)[C@@H]1C[C@@H]2O[C@]2(C)CCC[C@H](C)[C@H](O)[C@@H](C)C(=O)C(C)(C)[C@@H](O)CC(=O)O1 | 13.3% | 19% | 15.6% | 29.5% | 32.9% | 67.4% | 45.1% | 40.3% | 2% (active) | 17.8% | -2.72% (active) | 42.7% | 26.9% | -33.6% (active) | 38.3% | 19.1% | 10.4% | -0.702% (active) | 15% |
| CC[C@@H]1[C@@H](C)O[C@@](O)([C@@H](C)[C@H](O)[C@H](C)[C@H]2OC(=O)/C=C/C=C/[C@H](C)[C@@H]([C@@H](C)[C@@H](O)[C@H](C)[C@@]3(O)C[C@@H](O[C@H]4C[C@@H](O)[C@H](O)C(C)O4)[C@H](CC)[C@@H](C)O3)OC(=O)/C=C/C=C/[C@@H]2C)C[C@H]1O[C@@H]1C[C@@H](O)[C@H](O)C(C)O1 (some centres undefined) | -72.6% (active) | -49.1% (active) | -65.2% (active) | -75.9% (active) | -88.7% (active) | -95.6% (active) | -96.5% (active) | -71.4% (active) | -98% (active) | -51.5% (active) | -64.3% (active) | -63% (active) | -90.5% (active) | -97% (active) | -85.3% (active) | -69.2% (active) | -81.2% (active) | -74.7% (active) | -94.7% (active) |
| CC1(C)[C@H](O)[C@H](F)C[C@@]2(C)Oc3ccc(C(=O)Nc4ccc5c(c4)NC(=O)C54CCN(CCCCC#N)CC4)cc3C[C@H]12 | -19.5% (active) | 10.4% | -12.6% (active) | 62.5% | 62.9% | 64.9% | 17.7% | 63.2% | 61.3% | -13.3% (active) | 83.4% | 38.2% | 32.5% | 24.8% | 0.683% (active) | 27.6% | 18.5% | 68.5% | 22% |
| CC[C@H](C)[C@H](NC(=O)C12C3C4C1C1C2C3C41NC)C(=O)N(C)[C@H](C[C@@H](OC(C)=O)c1nc(C(=O)N[C@@H](Cc2ccccc2)C[C@H](C)C(=O)OC)cs1)C(C)C (some centres undefined) | 24.9% | 20% | 3.54% (active) | 20.4% | 43.5% | 45.5% | 17.1% | 36.9% | -28.1% (active) | 13% | 72.6% | 40.5% | 2.04% (active) | -27.9% (active) | 21.6% | 17.2% | 4% (active) | 15.9% | 15% |
| O=C(O)C(O)C(O)C1[O][Sb]([c]2ccc([N+](=O)[O-])cc2)[O]C1CO (centres undefined) | 98.2% | 102% | 99.2% | 105% | 103% | 112% | 129% | 111% | 114% | 93.8% | 111% | 109% | 114% | 107% | 103% | 93.9% | 104% | 105% | 108% |
| CN(C)C(=O)Oc1ccc(Br)cc1 | 102% | 100% | 106% | 106% | 106% | 97.7% | 95.8% | 96.7% | 106% | 115% | 106% | 92.4% | 103% | 104% | 109% | 88.7% | 103% | 108% | 101% |
